# Reference: the supplement of paper PMC9254222
# The full ranking holds about 1,100 compounds; the median of “Wnt reporter firefly/Renilla luciferase ratio relative to plate median” is about 1.1, and the highest 2% start at about 1.6. This is one part of a sample in which the highest values are shown more often than they occur.
# Tested on: HEK293T (UBE3A T485A transfected, BAR Wnt reporter)
# Assay: Wnt reporter firefly/Renilla luciferase ratio relative to plate median (fold (linear ratio)); higher = more Wnt/beta-catenin reporter activation
# Conditions: 24 h
# In short: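 Chemicals were robotically dosed at 0.01–100 uM for 24 h onto HEK293T cells, starting four hours after transfection with a BAR firefly luciferase Wnt reporter, TK-Renilla and an expression plasmid. The cells had been plated at 4500 cells/well in DMEM with 10% FBS at 37°C and 5% CO2. Following a Dual-Glo luciferase readout, the firefly/Renilla ratio served as the Wnt activity measure and raw Renilla as the cell health measure, both median-centred on each plate. Each value is the mean of four biological replicates.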
Structure (SMILES),Wnt reporter firefly/Renilla luciferase ratio (concentration: 0.1 uM),Wnt reporter firefly/Renilla luciferase ratio (concentration: 1 uM),Wnt reporter firefly/Renilla luciferase ratio (concentration: 10 uM),Wnt reporter firefly/Renilla luciferase ratio (concentration: 100 uM),Wnt reporter firefly/Renilla luciferase ratio (concentration: 0.01 uM)
c1ccc2ccccc2c1 [Naphthalene],1.17,1.18,1.32,1.48,–
N#C[C@@H]1CC(F)(F)CN1C(=O)CNC1CC2CCC(C1)N2c1ncccn1 (some centres not stated),0.985,0.923,0.937,0.82,–
CN(C)C(=O)NC1(c2ccccc2)CCN(CCC[C@@]2(c3ccc(Cl)c(Cl)c3)CCCN(C(=O)c3ccccc3)C2)CC1,1.08,0.903,0.985,–,–
COc1c(N2CC3CCCNC3C2)c(F)cc2c(=O)c(C(=O)O)cn(C3CC3)c12 (configuration not stated) [Moxifloxacin],1.02,1.07,0.95,0.752,0.907
CC(C)(C)c1ccccc1 [tert-Butylbenzene],1.01,0.913,0.895,1.16,–
NS(=O)(=O)c1cc2c(cc1Cl)NCNS2(=O)=O [Hydrochlorothiazide],1.41,1.17,1.12,1.32,–
O=C(O)c1cccnc1 [Nicotinic acid],1.02,1.17,0.874,1.27,–
C#C[C@]1(O)CC[C@H]2[C@@H]3CCC4=CC(=O)CC[C@@H]4[C@H]3CC[C@@]21CC [Norgestrel],0.82,1.09,1.07,1.36,–
CCCCc1ccc2c(n1)[C@@H](c1ccc(OC)cc1C[C@H](C)C(=O)[O-])[C@H](C(=O)[O-])[C@H]2c1ccc2c(c1)OCO2.[Na+].[Na+],1.37,1.08,1.18,0.429,–
CCCN(CCC)c1c([N+](=O)[O-])cc(C(F)(F)F)c(N)c1[N+](=O)[O-] [Prodiamine],1.47,1.2,1.2,1.29,1.16
CCOC(=O)C(C)Oc1ccc(Oc2cnc3cc(Cl)ccc3n2)cc1 (configuration not stated) [Quizalofop-ethyl],1.1,1.03,1.09,0.981,0.779
Nc1nc2nc[nH]c2c(=S)[nH]1 [6-Thioguanine],1.31,1.03,–,–,–
CC(C(C)N1CC(=O)NC(=O)C1)N1CC(=O)NC(=O)C1 (configuration not stated),1.88,1.23,1.33,1.53,1.31
Sc1nc2ccccc2s1 [2-Mercaptobenzothiazole],1.39,1.62,1.3,1.69,–
CN1C(=O)N(c2ccccc2Br)Cc2cnc(Nc3ccc4c(c3)OCC(CO)O4)nc21 (configuration not stated),0.694,0.73,1.19,–,–
CC(C)(O)c1ccc(CNC(=O)c2cccnc2Oc2ccc(F)cc2)cc1,0.96,1.05,1.22,0.695,–
Nc1ncn([C@@H]2O[C@H](CO)[C@@H](O)[C@H]2O)c(=O)n1 [5-azacytidine],1.52,1.36,0.213,2.42,1.01
CNCc1ccc(NC(=O)c2c[nH]c3c2C(=O)CCC3)cc1,1.24,1.06,1.69,0.318,–
CCCc1ccccc1 [Propylbenzene],0.987,0.856,0.88,1.43,–
CCNc1cccc(C)c1 [N-Ethyl-3-methylaniline],0.98,1.05,1.05,1.54,–
CCCCCCC(C=O)=Cc1ccccc1 [2-Benzylideneoctanal],0.942,0.906,0.822,0.757,–
Cc1cn([C@H]2C[C@H](N=[N+]=[N-])[C@@H](CO)O2)c(=O)[nH]c1=O [3'-Azido-3'-deoxythymidine],1.15,1.04,1.15,1.07,–
CCCCCOC(C)=O [Pentyl acetate],1.22,0.968,1.4,1.61,–
CC(=O)OC1C(=O)C2(C)C(O)CC3OCC3(OC(C)=O)C2C(OC(=O)c2ccccc2)C2(O)CC(OC(=O)C(O)C(NC(=O)c3ccccc3)c3ccccc3)C(C)=C1C2(C)C (configuration not stated) [Taxol],0.822,0.575,0.409,1.98,1.29
CCOCCO [2-Ethoxyethanol],1.04,1.01,1.18,1.25,–
CC[C@H](c1ccc(O)cc1)[C@@H](CC)c1ccc(O)cc1 [meso-Hexestrol],0.858,1.05,0.711,0.0535,–
O=C(N[C@@H](c1ccccc1)[C@@H]1CCCCN1)c1cccc(C(F)(F)F)c1Cl,0.912,1.24,0.921,–,–
Cl.Clc1cc(Cl)c2c(c1)N=C1CCCCCN1C2,0.996,1.26,1.13,0.303,–
Nc1nc(=O)c2nc(CNc3ccc(C(=O)N[C@@H](CCC(=O)O)C(=O)O)cc3)cnc2[nH]1 [Folic acid],1.38,1.01,0.97,1.26,–
CCCC(CCC)C(=O)O [Valproic acid],0.995,1.01,1.14,1.69,1.2
